Only some compounds are listed: those with a hit (about 2.9% of all), similar ones and a draw of the others.
KLK7 zymogen act – activates the human kallikrein-7 zymogen; activation, % at 7 µM; AID 652039; 0.9% of 370,000 active; purified proKLK7, EDANS-DABCYL substrate fluorescence; 100% is mature enzyme control, 0% vehicle;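 active means activation above the mean of all tested compounds plus 3 SD, computed per campaign excluding outliers beyond control limits, cut at about 13% in these data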
PLC-gamma1 inh – blocks human PLC-gamma1 enzyme activity; P19174; purified PLC-gamma1, fluorogenic substrate, fluorescence; inhibition, % at 12.2 µM; 0.84% of 370,000 active; AID 720700
Target sequence (P19174 whole entry, looked up): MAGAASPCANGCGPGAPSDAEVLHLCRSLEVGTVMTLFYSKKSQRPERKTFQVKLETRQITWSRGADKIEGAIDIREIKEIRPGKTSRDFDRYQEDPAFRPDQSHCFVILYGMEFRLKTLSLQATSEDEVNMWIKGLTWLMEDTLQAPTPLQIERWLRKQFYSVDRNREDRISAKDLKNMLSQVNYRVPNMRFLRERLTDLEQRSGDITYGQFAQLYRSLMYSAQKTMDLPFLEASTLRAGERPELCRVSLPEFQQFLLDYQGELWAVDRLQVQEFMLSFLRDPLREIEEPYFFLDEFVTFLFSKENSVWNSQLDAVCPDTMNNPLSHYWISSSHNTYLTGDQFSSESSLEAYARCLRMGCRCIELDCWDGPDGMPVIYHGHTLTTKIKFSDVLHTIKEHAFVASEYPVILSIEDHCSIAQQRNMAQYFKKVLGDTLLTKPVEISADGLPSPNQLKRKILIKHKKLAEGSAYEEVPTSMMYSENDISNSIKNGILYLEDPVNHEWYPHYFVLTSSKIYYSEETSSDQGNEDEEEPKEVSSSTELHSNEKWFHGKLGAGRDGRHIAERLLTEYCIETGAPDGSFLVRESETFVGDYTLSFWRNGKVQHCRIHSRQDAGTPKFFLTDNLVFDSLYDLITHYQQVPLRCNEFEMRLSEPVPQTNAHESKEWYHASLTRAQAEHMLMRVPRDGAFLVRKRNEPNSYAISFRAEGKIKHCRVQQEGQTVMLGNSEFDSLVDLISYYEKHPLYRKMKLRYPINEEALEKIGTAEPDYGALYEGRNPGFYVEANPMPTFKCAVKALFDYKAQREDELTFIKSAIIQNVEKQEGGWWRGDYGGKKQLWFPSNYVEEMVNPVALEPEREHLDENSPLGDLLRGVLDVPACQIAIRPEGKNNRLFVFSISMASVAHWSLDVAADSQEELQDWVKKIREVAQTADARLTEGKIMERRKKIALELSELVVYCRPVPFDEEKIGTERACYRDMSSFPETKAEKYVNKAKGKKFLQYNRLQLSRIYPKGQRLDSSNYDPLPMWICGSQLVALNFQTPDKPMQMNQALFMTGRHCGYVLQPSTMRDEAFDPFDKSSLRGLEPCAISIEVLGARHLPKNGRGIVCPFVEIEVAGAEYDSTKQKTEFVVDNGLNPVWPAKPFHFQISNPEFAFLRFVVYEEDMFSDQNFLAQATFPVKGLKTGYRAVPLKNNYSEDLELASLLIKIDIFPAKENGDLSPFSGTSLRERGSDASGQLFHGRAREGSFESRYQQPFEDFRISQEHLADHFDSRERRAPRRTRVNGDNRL
ADAM10 inh – inhibitors of human ADAM10; recombinant ADAM10, EDANS/DABCYL FRET peptide cleavage, 3 h; inhibition, % at 7 µM; 0.62% of 370,000 active; AID 720582;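 active means inhibition above a per-campaign cutoff equal to the mean of compounds falling between control-based bounds plus 3 SD, cut at about 20% in these data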;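 further: 0% = DMSO wells while the 100% control is not disclosed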
ADAM17 inh – inhibitors of human ADAM17. recombinant ADAM17, EDANS/DABCYL FRET peptide cleavage. inhibition, % at 6.95 µM. 0.83% of 370,000 active. AID 720648;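 active means inhibition above the mean of compounds lying between control limits plus 3 SD, set per campaign, cut at about 8.5% in these data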;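 further: 0% = DMSO-only wells as the low control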
PLC-beta3 inh – inhibitors of human phospholipase C beta3; inhibition, % at 12.2 µM; Purified PLC-beta3, fluorogenic substrate, fluorescence; Q01970; 0.18% of 370,000 active; in the data active means inhibition above about 11%;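 further: 0% = median of compound wells on plate and 100% = full blocker control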
ADAM10 confirm – confirmation of inhibitors of human ADAM10. shares compounds with ADAM10 inh. ADAM10 QFRET peptide cleavage, EDANS fluorescence. inhibition, % at 6.95 µM. 1% of 2,100 active;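 active means inhibition above about 20% chosen separately for each screening run, limit read from the data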;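 further: 0% = DMSO wells and 100% = marimastat wells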
ADAM17 ctr – inhibits human ADAM17 in ADAM10 exosite counter-screen; shares compounds with ADAM10 inh; ADAM17 QFRET peptide cleavage, EDANS fluorescence; inhibition, % at 6.95 µM; 0.5% of 2,100 active;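 active means mean triplicate inhibition above the solvent-only control wells' mean plus 3 SD, cut at about 12% in these data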;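 further: 0% = DMSO wells and 100% = marimastat wells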
ADAM10 ctr – counter-screen for ADAM17 exosite inhibitors: inhibitors of human ADAM10; shares compounds with ADAM17 inh; 47% of 2,900 active; AID 743256; inhibition, % at 6.95 µM; recombinant ADAM10, EDANS/DABCYL FRET peptide cleavage, 3 h;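 active means mean inhibition over the triplicate runs exceeds the activity threshold set in the earlier primary screen, cut at about 20% in these data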;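 further: 0% = DMSO wells and 100% = marimastat wells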
ADAM17 confirm – human ADAM17 inhibition, confirmation | shares compounds with ADAM17 inh | recombinant ADAM17, EDANS/DABCYL QFRET peptide cleavage | inhibition, % at 6.95 µM | 65% of 2,900 active | AID 743257;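 active means mean inhibition across replicates above the hit cutoff set in the primary screen, cut at about 8.5% in these data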;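 further: 0% = DMSO wells and 100% = marimastat wells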
PLCg1 ctr – counter-screen for PLC-beta3 inhibitors: inhibitors of human PLC-gamma1. shares compounds with PLC-gamma1 inh. purified PLC-gamma1, fluorogenic substrate, fluorescence. inhibition, % at 12.3 µM. 3.1% of 3,300 active. AID 743258
PLCb3 confirm – confirmation of human PLC-beta3 inhibitors. shares compounds with PLC-gamma1 inh. purified PLC-beta3, fluorogenic substrate fluorescence. inhibition, % at 12.3 µM. 1% of 3,300 active. AID 743261; in the data active means inhibition above about 11%
* hit, by the source's call; i = inactive; . = no result given. Unless noted, no stated cut-off is given here; in the data, active means inhibition above about 9.5%; inactive means the rest.

SMILES	KLK7 zymogen act	PLC-gamma1 inh	ADAM10 inh	ADAM17 inh	PLC-beta3 inh	ADAM10 confirm	ADAM17 ctr	ADAM10 ctr	ADAM17 confirm	PLCg1 ctr	PLCb3 confirm
O=C(CN1CCN(S(=O)(=O)c2ccc(Br)cc2)CC1)Nc1ccc2c(c1)OCO2	0.3	10.0*	20.9*	1.5	-0.2	0.5	-0.2	.	.	-3.4	-3.1
C/C=C(\C)C(=O)OC(C)(C)[C@@H]1Cc2cc3ccc(=O)oc3cc2O1	-5.0	-99.4	i	-298.3	-169.2	.	.	.	.	.	.
O=C(CCSc1ccccc1Cl)Nc1cccc([N+](=O)[O-])c1	-0.2	11.0*	29.2*	12.1*	8.7	1.6	0.2	23.9*	11.7*	6.1	5.9
O=C(N[C@H](Cc1ccccc1)C(=O)NCc1cccc2ccccc12)[C@H]1O[C@@H](n2ccc(=O)[nH]c2=O)[C@H](O)[C@@H]1O	0.1	1.1	-4.7	-1.2	0.2	.	.	.	.	.	.
Cc1ccc(SCCNC(=O)c2ccccc2)cc1	-0.5	1.0	3.1	-2.5	2.7	.	.	.	.	.	.
O=C(NCc1ccccc1)c1cc(C2CCCCN2C(=O)CCc2ccccc2)on1 (stereo not given)	0.0	5.2	-1.2	-1.4	0.8	.	.	.	.	.	.
COc1ccc([C@@H]2[C@@H]3C(=O)N(C(C)(C)C)C(=O)[C@@H]3[C@]3(Cc4ccccc4)C(=O)N(c4cccc(Cl)c4)C(=O)N23)cc1	-0.3	9.6*	36.7*	9.8*	-0.7	4.3	1.8	25.6*	14.6*	-2.3	2.2
Cc1coc2c1c(C)cc1oc(=O)c(CC(=O)N[C@@H](CC(C)C)C(=O)O)c(C)c12	10.5	-448.5	i	-264.3	i	.	.	.	.	.	.
CC(C)(C)c1ccc(S(=O)(=O)Nc2ccc(C(O)(C(F)(F)F)C(F)(F)F)cc2)cc1	-0.2	12.6*	61.6*	27.0*	5.5	2.5	0.8	53.7*	30.9*	-2.6	-8.3
Cc1ccc(Cn2nnc3c(=O)[nH]c(C4CCN(S(=O)(=O)c5ccc(F)cc5)CC4)nc32)cc1	0.1	9.8*	21.2*	6.2	0.0	0.6	0.7	.	.	-3.5	-3.4
CCC(Sc1nc2c(c(=O)n1CC)SC(C)C2)C(=O)OC (stereo not given)	0.1	2.9	-6.8	-5.3	-2.7	.	.	.	.	.	.
COc1cc(NC(=O)CSc2nc3[nH]ncc3c(=O)n2-c2ccc(Cl)cc2)cc(OC)c1	-0.4	6.1	30.6*	11.9*	-2.2	2.6	1.4	25.7*	13.2*	.	.
Cc1ccc(S(=O)(=O)c2cccc(S(=O)(=O)N3CCCC3)c2)cc1S(=O)(=O)N1CCCC1	0.8	9.9*	29.4*	17.1*	13.9*	-0.6	0.1	17.1	8.0	-0.6	0.5
COC(=O)c1ccc(Cl)c(NC(=O)CN(c2ccc(OC)c(OC)c2)S(C)(=O)=O)c1	0.7	-0.2	-5.6	-2.4	1.0	.	.	.	.	.	.
C=CCN(c1ccccc1OC)S(=O)(=O)c1cccc(C(=O)OCC(=O)c2c[nH]c3ccccc23)c1	-0.5	-0.1	22.6*	8.8*	3.0	10.6	3.3	31.8*	19.2*	.	.
CC(C)COC(=O)NCCOC(=O)Nc1cccc(Cl)c1	0.6	1.6	5.3	4.0	1.2	.	.	.	.	.	.
O=C(c1ccncc1)N1CCC(Oc2cccnc2)CC1	0.6	0.1	5.3	-0.9	4.6	.	.	.	.	.	.
OCC1OC(n2cnc3c(N4CCCCC4)ncnc32)C(O)C1O (stereo not given)	-0.1	1.5	4.0	1.0	4.6	.	.	.	.	.	.
CCC(=O)N1CCCC(C)(C(=O)Nc2ccc(C)c(C)c2)C1 (stereo not given)	-0.2	2.3	-4.1	-3.3	0.5	.	.	.	.	.	.
CS(=O)(=O)c1ccc(-c2nn[nH]n2)cc1	0.7	0.0	-3.4	-5.4	0.6	.	.	.	.	.	.
COc1cccc(NC(=O)C(Sc2nnc(-c3ccncc3)n2-c2ccc(Cl)cc2)c2ccccc2)c1 (stereo not given)	0.1	11.1*	38.3*	14.1*	4.3	9.3	2.8	29.8*	15.6*	-0.3	-1.4
NC(=O)[C@@H]1CCOc2c(I)cc([N+](=O)[O-])cc2C(=O)N[C@@H](CO)C(=O)NCC(=O)N1	0.5	1.0	-7.5	0.5	-2.4	.	.	.	.	.	.
COC(=O)C1CN(CCc2ccccc2)CCS(=O)(=O)N1Cc1ccc(C(F)(F)F)cc1 (stereo not given)	-0.1	-2.4	0.7	-0.7	-2.2	.	.	.	.	.	.
COc1ccc(NC(=O)C2Cc3c(-c4ccco4)ccnc3O2)cc1OC (stereo not given)	0.6	5.0	-10.4	-4.7	0.2	.	.	.	.	.	.
O=S(=O)(c1ccc(Br)s1)N1CCC2(CC1)OCCO2	-0.3	5.3	2.5	0.9	2.7	.	.	.	.	.	.
SMILES	KLK7 zymogen act	PLC-gamma1 inh	ADAM10 inh	ADAM17 inh	PLC-beta3 inh	ADAM10 confirm	ADAM17 ctr	ADAM10 ctr	ADAM17 confirm	PLCg1 ctr	PLCb3 confirm
CC(C)C1S/C(=N/N=C/c2cccs2)NC1=O (stereo not given)	-0.2	12.9*	28.6*	9.4*	10.6	1.1	0.4	8.1	4.8	-2.1	-3.1
c1ccc(Cn2c(-c3ccco3)nc3nc4ccccc4nc32)cc1	-41.5	-318.2	i	i	-380.1	.	.	.	.	.	.
O=C1C=C(c2ccc3ncccc3c2)C[C@@H](c2ccc(Cl)cc2)C1	0.4	11.3*	20.2*	5.5	-0.2	1.6	0.2	.	.	-0.1	-0.8
CC(C)CC(COCc1cccc(C(F)(F)F)c1)N1CCN(C(=O)c2cccc(C(F)(F)F)c2)CCC1=O (stereo not given)	0.6	9.6*	21.0*	7.4	4.6	2.9	-0.5	.	.	1.1	2.4
COc1ccccc1NC(=S)N(CCCN1CCOCC1)Cc1cn(C)c2ccccc12	0.5	0.2	-4.0	-2.1	-0.9	.	.	.	.	.	.
C[C@H](CO)N1C[C@H](C)[C@@H](CN(C)S(=O)(=O)c2ccccc2)Oc2ccc(NC(=O)Nc3ccc(C(F)(F)F)cc3)cc2C1=O	0.9	1.6	33.3*	8.8*	1.1	8.5	2.0	40.2*	24.1*	.	.

From PubChem BioAssay
